# Bioassay records from PubChem BioAssay.
# KB-3-1 cytotox: kills parental KB-3-1 adenocarcinoma cells | AID 1347075 | Potency, µM (highest dose often 46.1 µM), actives largely listed as cytotoxic | KB-3-1 viability, CellTiter-Glo ATP luminescence, 72 h | 400,000 compounds, 1.4% hits; further: on the % scale 0 is the no-effect control and ±100 the full control effect; nearly all actives have a fitted effect of over 60% in size
#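 KB-3-1 parental drug-naive adenocarcinoma cells in DMEM/10% FBS, incubated 72 h at 37 C with pin-transferred compounds across a concentration series. Viability by CellTiter-Glo luminescence; concentration-response curves fitted after normalization.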
# HT1080 IDH1KD tx: kills HT-1080 cells with IDH1 knockdown; HT-1080 IDH1 knockdown viability, ATP luminescence, 48 h; Potency, µM (highest dose often 46.1 µM), for inactives: top-dose activity, negative = toxicity, actives largely listed as cytotoxic; 360,000 compounds, 2% hits;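 further: 0% = DMSO wells and -100% = cell-free medium wells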
#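 Viability of IDH1-knockdown HT-1080 fibrosarcoma cells was assessed by CellTiter-Glo after 48 h at 37 °C with titrated compound; concentration-effect curves were classified by fit quality and response size.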
# MCF10A rereplic: DNA re-replication induction in MCF 10a cells; MCF 10A DNA re-replication, Hoechst nuclear intensity, 48 h; 350,000 compounds, 2.9% hits; Potency, µM (titrated, usually from 46.1 µM), without a hit: at the highest dose activity, positive = re-replication, actives largely listed as activators; further: % of control where 0% means no effect; nearly all actives have a fitted effect of over 50% in size
# HT1080-NT tox: kills 2HG-producing HT-1080-NT fibrosarcoma cells; Potency, µM (top dose mostly 46.1 µM), for inactives: at the highest dose activity, negative = less viability, actives largely listed as cytotoxic; HT-1080-NT fibrosarcoma viability, CellTiter-Glo ATP luminescence, 48 h; 360,000 compounds, 1.6% hits; AID 686970;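 further: NT is the 2HG producing partner of a matched IDH1 knockdown line; 0% = DMSO-treated cells and -100% = media-only wells without cells; nearly all actives have a fitted effect of over 55% in size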
#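 Fibrosarcoma NT cells, 750 per well in 5% FBS RPMI, were exposed to compound for 48 hours. Viability: CellTiter-Glo luminescence.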
# KB-V1 MDR tox: kills drug-selected multidrug resistant KB-V1 cells; AID 1347076; 400,000 compounds, 3.4% hits; Potency, µM (doses to about 46.1 µM), usual class: cytotoxic; KB-V1 MDR cells viability, CellTiter-Glo, 72 h; further: on the % scale 0 is the no-effect control and ±100 the full control effect; nearly all actives have a fitted effect of over 60% in size
#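 Cytotoxicity via CellTiter-Glo luminescence after 72 h compound exposure at 37 degrees C. Cells: drug-selected KB-V1 line, DMEM phenol-red free plus 10% FBS. Compounds tested at multiple concentrations; normalized data fitted to concentration-effect curves.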
# SW480 rerep: induces DNA re-replication in SW480 colon adenocarcinoma cells; SW480 DNA re-replication, Hoechst DNA content imaging, 48 h; Potency, µM (doses to about 46.1 µM), for inactives: top-dose re-replication activation, usual class: activators; 340,000 compounds, 1.8% hits; AID 624297; further: % of control where 0% means no effect; nearly all actives have a fitted effect of over 55% in size
#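 Treated cells incubate 48 hr (37 C, 5% CO2), are stained 40 min with Hoechst, and nuclear fluorescence is enumerated; a rise in nuclei with high DNA signal marks re-replication.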
# * hit, by the source's call; i = inactive; ? = inconclusive; / = no result shown. Compounds with a hit are over-represented: about 8% of the library has one in this group of screens. The call rests on the fitted dose curve; in most records, active means well fitted curve in the direction sought with a large enough effect; inconclusive means small, poorly fitted or top-dose-only effect, or another doubt; inactive means no such curve, though single readings can be large; an effect the other way counts as inactive or inconclusive. Potency means the concentration at half of the fitted maximal effect.
SMILES,KB-3-1 cytotox,HT1080 IDH1KD tx,MCF10A rereplic,HT1080-NT tox,KB-V1 MDR tox,SW480 rerep
O=C(Cc1ccc(NC2=NC3CS(=O)(=O)CC3S2)cc1)NCCc1ccccc1 (stereo not given),i,-2%,7%,1%,i,-10%
Cc1ccc(OCc2nnc(SCC(=O)c3cccc([N+](=O)[O-])c3)n2C)cc1,i,-22%,?,-18%,i,25%
O=C(O)c1cc(Cl)ccc1-c1ccc(/C=C/c2cc(C(F)(F)F)[nH]c(=O)n2)o1,i,16%,18µM*,6%,?,?
Cc1c(/C=N/NC(=O)C(NC(=O)c2ccc3c(c2)OCO3)C(C)C)c2ccccc2n1C (stereo not given),i,-6%,-75%,-8%,18µM*,?
CN(C)C(=S)N=c1ssc(=S)n1Cc1ccccc1,?,8.2µM*,?,5.8µM*,?,5.2µM*
Cc1ccc2cc(/C=C/C(=O)c3ccco3)c(Cl)nc2c1,i,12µM*,8.2µM*,?,?,?
O=C(CSc1nnc(-c2cccnc2)o1)Nc1cccc(F)c1,i,14%,0%,22%,i,3.3µM*
CC1CCN(S(=O)(=O)c2ccc(NC(=O)Cn3nnc(-c4ccccc4)n3)cc2)CC1,?,?,?,?,15µM*,10%
COc1ccc(NC(=O)N(Cc2nnc3n2CCCCC3)c2ccc(OC)c(Cl)c2)cc1,?,/,/,/,i,/
CC(C)(C)OC(=O)NCc1ccc(NC(=O)c2nc[nH]c2C(=O)NCCNC(=O)c2[nH]cnc2C(=O)Nc2ccc(CNC(=O)OC(C)(C)C)cc2)cc1,i,13µM*,23µM*,12µM*,i,?
CN1CCC(Oc2ccccc2Sc2ccc(C(F)(F)F)cc2)CC1,i,-5%,8.2µM*,-4%,i,?
CCOC(=O)c1c(C)[nH]c(C)c1S(=O)(=O)N1CCC(C(=O)Nc2cc(Cl)ccc2OC)CC1,i,/,/,/,i,/
CSCCC(NS(=O)(=O)c1cccc(C(F)(F)F)c1)C(=O)N(C)CCOc1ccc(Cl)cc1 (stereo not given),i,-2%,?,1%,?,5.8µM*
FC(F)(F)c1ccccc1NC(=S)N1CCCC1,i,-2%,-8%,-4%,i,?
O=C(c1ccccc1)c1ccc(OCC(O)CN2CCOCC2)cc1 (stereo not given),i,-2%,-1%,-5%,i,0%
CCCNC(=O)c1ccccc1NC(=O)c1cccc(-n2cnnn2)c1,i,0%,-6%,-2%,i,-10%
CCOCCCNC(=O)C(c1ccc(Cl)cc1)N(Cc1ccc2c(c1)OCO2)C(=O)c1ccc(NC(C)=O)cc1 (stereo not given),i,/,/,/,i,/
CC(O)CN(CC(C)O)c1ccc2c(c1)Cc1cc([N+](=O)[O-])ccc1-2 (stereo not given),i,?,12µM*,-21%,i,8.2µM*
Cc1ccc(S(=O)(=O)NC(=NC(C)C)c2ccccc2)cc1,i,4%,0.52µM*,13%,?,?
CNc1cc[n+](C)c2ccccc12,i,/,/,/,?,/
Cc1ccc2oc(-c3ccc(C)c(NC(=O)COc4ccc(Cl)cc4C)c3)nc2c1,?,/,/,/,i,/
COc1ccc(OCc2n(CC(=O)OC3CC(C)CCC3C(C)C)c3ccccc3[n+]2C)cc1 (stereo not given),13µM*,5.8µM*,?,5.8µM*,?,26%
O/N=C(/C[n+]1csc2ccccc21)c1ccccc1,?,/,/,/,i,/
Cc1ccc(S(=O)(=O)NC(N)=NCCc2ccc(Cl)cc2)cc1,i,-7%,-9%,-9%,16µM*,-8%
O=C(c1cc(COc2ccc3ncccc3c2)on1)N1CCCCCC1,?,?,9%,3.7µM*,i,?
